Inconclusive results are not listed. Active and inactive are the calls of the source. Calls come from the whole dose curve; as a rule, active = well fitted activation curve with a large enough effect; inconclusive = small, poorly fitted or top-dose-only effect; inactive = flat fitted curve, though single readings scatter.
Assay: Primary redox qHTS assay for identification of artifact compounds. (AID 1845223)
Conditions: Amplex Red/HRP redox cycling with DTT, fluorescence; series mostly up to 53.8 µM; redox activity (% of DA3003): at the top concentration
Description: PI: Alexander Tropsha Ph.D.
UNC Eshelman School of Pharmacy
University of North Carolina, Chapel Hill, North Carolina
Hits from high-throughput screening (HTS) of chemical libraries are often false positives due to their interference with the assay detection technology. In response to this problem, we generated the largest publicly available library of chemical liabilities and developed a free webtool to predict HTS artifacts, both of which are described herein. More specifically, we generated, curated, and integrated HTS datasets for thiol reactivity, redox activity, and luciferase (firefly and nano) activity. Using these curated datasets, we developed and validated several Quantitative Structure-Interference Relationship (QSIR) models to predict nuisance behavior. […] These models were employed for virtual profiling of the National Center for Advancing Translational Science's (NCATS) in-house library, and 256 compounds for each assay were selected for the experimental validation of nuisance behavior. The BA for these external predictions ranged from 58 to 78% for compounds within the applicability domains of the models. […] The models developed in this study, along with aggregation models previously developed by our group (SCAM Detective) were implemented in "Liability Predictor," an online tool which may be used as part of chemical library design or for triaging HTS hits. Both the models and the curated datasets are publicly available at https://liability.mml.unc.edu/.
SEQUENCE No. (e.g., 1, 2, 3, etc.); […] (e.g., Cells, Incubation, Reagent, etc.); VALUE; DESCRIPTION.
1; Reagent; 3 uL; Amplex Red and HRP mixture.
2; Compounds and control; 16 nL; Kalypsis pin tool (Wako USA) equipped with a 1536-well pin head. […]
6; Detection; Fluorescence, ViewLux microplate reader, 525 nm excitation, 598 nm emission.
NOTES (numbers refer to Sequence numbers above)
1. 3 uL of a mixture containing Amplex Red (25 uM final concentration) and horseradish peroxidase (HRP; 250 mU/mL final concentration) in assay buffer (HBSS) was dispensed into all wells of a 1536-well assay plate (solid-bottom black plate; Greiner Bio One, Monroe, NC).
2. A Wako Pin-tool (Wako Automation, Richmond, VA) was used to transfer 16 nL of compounds (consisting of 7-plates in qHTS format, final concentration range 18.3 nM to 114 uM) or control DA3003 (final concentration range 1.22 nM to 40 uM).
3. 15 min. incubation at room temperature protected from light.
4. 1 uL of DTT (prepared fresh; final concentration 250 uM) was dispensed for a final assay volume of 4 uL.
5. Plates were centrifuged (121xg, 15 seconds) and incubated for 30 minutes at room temperature protected from light.
6. Samples were read for fluorescence (Ex/Em = 525(20)/598(25) nm) on a ViewLux CCD imager (PerkinElmer). Data were normalized to DMSO (0% activity) and DA3003 (10 uM final concentration; 100% activity) and the resulting percent inhibition data were fitted to a 4-parameter Hill equation using NCATS in-house software.

| Structure (SMILES) | redox activity (% of DA3003) |
| --- | --- |
| C[C@@]12CC[C@@H]3[C@@](CC[C@H]4[C@@]3(C)CCC[C@@]4(C)C(=O)O)(CC1=O)C2 | 18.1% (inactive) |
| CC(C)N(CCCCOCC(=O)NS(C)(=O)=O)c1cnc(-c2ccccc2)c(-c2ccccc2)n1 | 3.73% (inactive) |
| Cc1cnc(NC(=O)Nc2cc(Br)c(C)cc2OCC2CNCCO2)cn1 (stereo not given) | 7.44% (inactive) |
| C[C@H](NC(=O)CCc1nc2ccccc2c(=O)[nH]1)c1ccccc1 | -2.36% (inactive) |
| Cc1c2cc(c(C(=O)O)c1C)OC1OC(C(O)C(O)C1O)C(O)C(O)C1OC(O2)C(O)C(O)C1O (stereo not given) | 6.25% [at 25.6 µM] (inactive) |
| O=C(O)[C@@H]1C[C@H]2C[C@@H](CCc3nn[nH]n3)CC[C@H]2CN1 | -1.33% (inactive) |
| COc1cc2c(NC3CCN(CC4CCCCC4)CC3)nc(N3CCCN(C(C)C)CC3)nc2cc1OCCCN1CCCCC1 | 8.46% (inactive) |
| C/C=C/c1ccc2c(c1)[C@@H](C)[C@H](c1ccc(O)cc1)O2 | -5% (inactive) |
| CCCC(=O)O[C@@H]1[C@@H]2[C@@H](OC(C)=O)[C@]3(C)C(=O)[C@H]4[C@@H](OC(C)=O)C(C)(C)C[C@H]4[C@]3(C)C(=O)[C@@]2(OC(C)=O)C[C@@H]1C | -10.7% [at 25.6 µM] (inactive) |
| COc1cc2c(cc1O)[C@H](c1ccc(O[C@@H]3O[C@H](CO)[C@@H](O)[C@H](O)[C@H]3O)c(OC)c1)[C@@H](CO)[C@](O)(CO)C2 | -11.2% [at 25.6 µM] (inactive) |
| CC(C)C(C(=O)N(C)C(C)C(N)=O)N(C)C(=O)C1CCCN1C(=O)/C=C/C=C/C(O)C(C)O (stereo not given) | -10.8% [at 25.6 µM] (inactive) |
| CC12CCC(C(OC3OC(COC4OCC(O)(CO)C4O)C(O)C(O)C3O)C1)C(C)(C)O2 (stereo not given) | -6.66% [at 25.6 µM] (inactive) |
| CCNC(=O)Nc1ccc(-c2nc3c(c(N4CCOC[C@@H]4C)n2)CCN(c2ncccn2)C3)cc1 | 3.28% (inactive) |
| O=C(Nc1ccc(-c2ccncc2)cc1)N[C@H](CO)c1ccccc1 | -1.57% (inactive) |
| CC1(C)CCCC2(C)C1CC(=O)C13CC(CCC12)C(O)(CO)C3 (stereo not given) | -0.926% (inactive) |
| CC(=O)OC1C(c2ccccc2)CCC(c2ccccc2)C1OC(C)=O (stereo not given) | -0.217% (inactive) |
| COc1cc(OC)c(/C=C/S(=O)(=O)Cc2ccc(OC)c(NCC(=O)O)c2)c(OC)c1 | 14.8% (inactive) |
| C[C@@H]1O[C@@H](O[C@H]2[C@H](OC(=O)[C@]34CCC(C)(C)C[C@H]3C3=CCC5[C@@]6(C)C[C@H](O)[C@H](O[C@@H]7O[C@H](CO)[C@@H](O)[C@H](O)[C@H]7O)[C@@](C)(CO)C6[C@H](O)C[C@@]5(C)[C@]3(C)CC4)OC[C@H](O)[C@@H]2O)[C@H](O)[C@H](O)[C@H]1O[C@@H]1OC[C@@H](O)[C@H](O[C@@H]2OC[C@](O)(CO)[C@H]2O)[C@H]1O (stereo not given in full) | 8.55% [at 11.5 µM] (inactive) |
| C[C@@H]1O[C@@H](O[C@H]2[C@H](O[C@H]3[C@H](O)[C@@H](C(=O)O)O[C@@H](O[C@H]4CC[C@@]5(C)C(CC[C@]6(C)C5CC[C@]57OC[C@@]8(CCC(C)(C)CC85)[C@H](O)C[C@]76C)C4(C)C)[C@@H]3O[C@@H]3O[C@H](CO)[C@@H](O[C@@H]4OC[C@@H](O)[C@H](O)[C@H]4O)[C@H](O)[C@H]3O)O[C@H](CO)[C@H](O)[C@@H]2O)[C@H](O)[C@H](O)[C@H]1O (stereo not given in full) | 15% [at 11.5 µM] (inactive) |
| CC(C)C(C#N)O[C@@H]1O[C@H](CO[C@@H]2O[C@@H](C)[C@H](O)[C@@H](O)[C@H]2O)[C@@H](O)[C@H](O)[C@H]1O (stereo not given in full) | -17.6% [at 25.6 µM] (inactive) |

| Structure (SMILES) | redox activity (% of DA3003) |
| --- | --- |
| COc1cc2c(cc1OC)N1C(=O)C[C@]34C=CCN5CC[C@@H]2[C@@H](CC3)[C@]514 | 11.5% (inactive) |
| CC(C)(O[C@@H]1O[C@H](CO)[C@@H](O)[C@H](O)[C@H]1O)C(OC(=O)/C=C\c1ccc(O)cc1)C(=O)OCc1ccc(O[C@@H]2O[C@H](CO)[C@@H](O)[C@H](O)[C@H]2O)cc1 (stereo not given in full) | -10.9% [at 25.6 µM] (inactive) |
| COc1ccc(CCC(=O)c2c(O)cc(O)cc2O[C@@H]2O[C@H](CO)[C@@H](O)[C@H](O)[C@H]2O)cc1 | 15.5% [at 25.6 µM] (inactive) |
| C[C@@H]1COCCN1c1cc(C2(S(C)(=O)=O)CC2)nc(-c2cccc3[nH]ccc23)n1 | -6.17% (inactive) |
| C[C@@H]1C[C@@H]([C@@H](O)C(C)(C)O)O[C@H]2C[C@@]3(C)C(=C12)C[C@H](O)[C@H]1[C@@]2(C)CCC(=O)C(C)(C)C2CC[C@@]13C (stereo not given in full) | 1.18% [at 25.6 µM] (inactive) |
| C=C1CN(Cc2ccc(C(=O)Nc3ccccc3N)cc2)C(=O)c2ccccc21 | -1.27% (inactive) |
| CCc1c(C)nc2c(-c3cnn(-c4cc(CO)ccn4)c3)c[nH]n2c1=O | -3.08% (inactive) |
| C=C1C(=O)O[C@@H]2[C@H]1CCC(C)=C1CCC(=O)O[C@]12C | -8.09% (inactive) |
| CC(Nc1ncnc2nc[nH]c12)c1cc2cccc(Cl)c2c(=O)n1-c1ccccc1 (stereo not given) | -2.18% (inactive) |
| CC1CC(O)C2(OC1=O)OC1C(O)C3C4CCC5CC(OC6OC(CO)C(O)C(O)C6OC6OC(C)C(O)C(O)C6O)CCC5(C)C4CCC3(C)C1C2C (stereo not given) | 10.9% [at 25.6 µM] (inactive) |
| C/C=C/C=C/C(=O)N1CC[C@]23c4ccccc4N[C@H]4N(C)c5cccc6c5[C@@]42CCN([C@H]6C2OC2(C)C)[C@H]13 (stereo not given in full) | 19.2% [at 25.6 µM] (inactive) |
| CC[C@@H](O)C[C@@H]1C(C)=C[C@@H]2CCCC[C@@H]2[C@@]1(C)C(=O)O | 4.54% (inactive) |
| CC(=O)C1=C(C)N(c2cccc(C(F)(F)F)c2)C(=O)N[C@H]1c1ccc(C#N)nc1 | -3.41% [at 11.5 µM] (inactive) |
| CC[C@]12C=CCN3CC[C@@]4(c5cc([C@@]6(C(=O)OC)C[C@H]7C[C@@H](C(C)(F)F)CN(Cc8c6[nH]c6ccccc86)C7)c(OC)cc5N(C)[C@H]4[C@@](O)(C(=O)OC)[C@@H]1OC(C)=O)[C@@H]32 | 11% [at 25.6 µM] (inactive) |
| C=CC(=O)Nc1cccc(CN2C(=O)N(c3c(Cl)c(OC)cc(OC)c3Cl)Cc3cnc(NCCCCN(CC)CC)nc32)c1 | 9.33% (inactive) |
| C[C@H](N)C(=O)N[C@@H](Cc1ccc(O)cc1)C(=O)N1CCC[C@H]1C(=O)NCC(=O)N[C@@H](CCCCN)C(=O)N[C@@H](Cc1ccccc1)C(N)=O | -3.11% [at 11.5 µM] (inactive) |
| CCCC(=O)C1CCN(c2ncnc3c2CN(C(=O)c2ccc(-c4ccccc4)cc2)CC3)CC1 | 5.06% (inactive) |
| COC(=O)CC(O)C1OC(c2ccccc2)C(O)C1O (stereo not given) | -18.2% (inactive) |
| C=C(C(=O)O)[C@H]1C[C@]2(C)[C@@H](O)CC[C@]23O[C@H]1C[C@@H]3C | -9.6% (inactive) |
| CC(C)(C)NCCCNC(=O)c1cccc(Br)c1 | -5.59% (inactive) |
